Measured values reported in PubChem BioAssay (EPA / NIEHS).
The source made the active and inactive calls. Rule for the calls: active = hit-call score of the fitted dose curve at least 0.9, where 1 is the maximum; inactive = score below 0.9.

What was measured:
[1] = read-out: urokinase plasminogen activator (uPA), PLAU (gene 5328); experiment: BSK_KF3CT_uPA: BioMAP Diversity Plus: KF3CT Assay for urokinase plasminogen activator (uPA) Biomarker Activity (AID 2283075); conditions: primary human keratinocytes with fibroblasts; actives raise or lower the signal
Procedure, shortened: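 ELISA read-out of uPA 24 h after dosing human skin keratinocytes co-cultured with foreskin fibroblasts. Signal change fitted both ways relative to DMSO; sulforhodamine B on parallel cultures marks overt cytotoxicity.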

[2] = read-out: CD40, CD40 (gene 958); experiment: BSK_LPS_CD40: BioMAP Diversity Plus: LPS Assay for CD40 Biomarker Activity (AID 2283076); conditions: primary human HUVEC with PBMC; actives raise or lower the signal
Procedure, shortened: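 CD40 signal, measured by ELISA, is fitted in both directions relative to DMSO vehicle. The system is an LPS-driven human vascular primary co-culture of endothelial cells and PBMC, sampled 24 h after compound addition.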

[3] = read-out: Interleukin-8 (IL8), CXCL8 (gene 3576); experiment: BSK_LPS_IL8: BioMAP Diversity Plus: LPS Assay for Interleukin-8 (IL8) Biomarker Activity (AID 2283078); conditions: primary human HUVEC with PBMC; actives raise or lower the signal
Procedure, shortened: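 Endothelial cells and PBMC from human donors are co-cultured, treated with chemicals and LPS, then assayed for IL-8 by ELISA after 24 h. Parallel SRB staining (0.1% SRB after 10% TCA fixation, 560 nm) flags cytotoxicity.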

[4] = BSK_LPS_SRB: Viability Assessment in the BioMAP Diversity Plus: LPS Assay (AID 2283079); conditions: primary human HUVEC with PBMC;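 note: total protein by sulforhodamine B absorbance as a cytotoxicity measure; measured one day after compound addition; fitted in both directions against DMSO so loss or gain of signal counts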
Procedure, shortened: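 Overt cytotoxicity was gauged by sulforhodamine B total-protein staining in a primary human vascular endothelial and mononuclear cell co-culture 24 h post-dosing. Activity was fitted in both directions relative to DMSO.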

[5] = read-out: Interleukin-1 alpha (IL1a), IL1A (gene 3552); experiment: BSK_LPS_IL1a: BioMAP Diversity Plus: LPS Assay for Interleukin-1 alpha (IL1a) Biomarker Activity (AID 2283080); conditions: primary human HUVEC with PBMC; actives raise or lower the signal
Procedure, shortened: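 Measured: IL-1 alpha via ELISA at 24 h in LPS-activated human umbilical vein endothelium–PBMC co-culture. Baseline: DMSO, bidirectional fitting.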

[6] = read-out: Monocyte Chemoattractant Protein-1 (MCP1), CCL2 (gene 6347); experiment: BSK_LPS_MCP1: BioMAP Diversity Plus: LPS Assay for Monocyte Chemoattractant Protein-1 (MCP1) Biomarker Activity (AID 2283081); conditions: primary human HUVEC with PBMC; actives raise or lower the signal;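 for AC50: secreted MCP-1 protein quantified by ELISA in culture supernatant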
Procedure, shortened: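 LPS-stimulated HUVEC/PBMC co-culture; chemical, 24 h; MCP-1 by ELISA; bidirectional fit vs DMSO; cytotoxicity via SRB (0.1% stain, 10% TCA fix, 560 nm) in parallel wells.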

[7] = BSK_LPS_PGE2: BioMAP Diversity Plus: LPS Assay for Prostaglandin E2 (PGE2) Biomarker Activity (AID 2283082); conditions: primary human HUVEC with PBMC; actives raise or lower the signal;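 for AC50: secreted prostaglandin E2 measured by ELISA in LPS-stimulated co-culture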
Procedure, shortened: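 ELISA read-out of PGE2 from human umbilical vein endothelial cells co-cultured with peripheral blood mononuclear cells under LPS, 24 h post-dose. Gain or loss of signal scored relative to DMSO baseline.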

[8] = read-out: Tissue Factor, F3 (gene 2152); experiment: BSK_LPS_TissueFactor: BioMAP Diversity Plus: LPS Assay for Tissue Factor Biomarker Activity (AID 2283084); conditions: primary human HUVEC with PBMC; actives raise or lower the signal
Procedure, shortened: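 In this co-culture system of umbilical vein endothelium with PBMC, stimulated with LPS, cell-surface CD142 is detected by ELISA at 24 h. Endpoint values derive from bidirectional fitting, DMSO serving as baseline.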

[9] = read-out: Tumor necrosis factor (Homo sapiens) (UniProt P01375); experiment: BSK_LPS_TNFa: BioMAP Diversity Plus: LPS Assay for Tumour Necrosis Factor alpha (TNFa) Biomarker Activity (AID 2283085); conditions: primary human HUVEC with PBMC; actives raise or lower the signal;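 for AC50: TNFa protein level quantified by ELISA in the co-culture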
Procedure, shortened: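 HUVEC/PBMC co-culture, LPS-stimulated; 24 h post-dose; TNFa by ELISA; gain or loss of signal fitted bidirectionally vs DMSO baseline.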

[10] = read-out: Vascular cell adhesion molecule 1 (VCAM1), VCAM1 (gene 7412); experiment: BSK_LPS_VCAM1: BioMAP Diversity Plus: LPS Assay for Vascular cell adhesion molecule 1 (VCAM1) Biomarker Activity (AID 2283086); conditions: primary human HUVEC with PBMC; actives raise or lower the signal
Procedure, shortened: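 ELISA read-out of VCAM-1 at 24 h post-dosing in an LPS-driven HUVEC/PBMC primary human co-culture; gain or loss of signal fitted bidirectionally against DMSO baseline. Cytotoxicity tracked in parallel cultures by SRB total-protein staining.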

[11] = read-out: CD38, CD38 (gene 952); experiment: BSK_SAg_CD38: BioMAP Diversity Plus: SAg Assay for CD38 Biomarker Activity (AID 2283087); conditions: primary human HUVEC with PBMC; actives raise or lower the signal
Procedure, shortened: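 Measures CD38 on a human endothelial/PBMC co-culture driven by SEB and TSST-1, 24 h after compound exposure, using ELISA with fluorescence detection; DMSO defines baseline for bidirectional curve fitting.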

[12] = read-out: CD40, CD40 (gene 958); experiment: BSK_SAg_CD40: BioMAP Diversity Plus: SAg Assay for CD40 Biomarker Activity (AID 2283088); conditions: primary human HUVEC with PBMC; actives raise or lower the signal
Procedure, shortened: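 Fluorescence ELISA read-out of CD40 from umbilical vein endothelium plus peripheral blood mononuclear cells, sampled 24 h after dosing. Values come from bidirectional curve fitting with DMSO as baseline.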

[13] = read-out: CD69, CD69 (gene 969); experiment: BSK_SAg_CD69: BioMAP Diversity Plus: SAg Assay for CD69 Biomarker Activity (AID 2283089); conditions: primary human HUVEC with PBMC; actives raise or lower the signal;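 for AC50: cell surface CD69 protein quantified by ELISA with fluorescence detection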
Procedure, shortened: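 Endothelial/PBMC co-culture; chemical added; 24 h incubation; CD69 ELISA with fluorescence detection; bidirectional fit vs DMSO.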

[14] = read-out: Monocyte Chemoattractant Protein-1 (MCP1), CCL2 (gene 6347); experiment: BSK_SAg_MCP1: BioMAP Diversity Plus: SAg Assay for Monocyte Chemoattractant Protein-1 (MCP1) Biomarker Activity (AID 2283090); conditions: primary human HUVEC with PBMC; actives raise or lower the signal
Procedure, shortened: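 Values derive from bidirectional fitting of ELISA-measured MCP1 against DMSO controls. Readings were taken 24 h after dosing human vascular endothelial cells co-cultured with peripheral blood mononuclear cells under superantigen stimulation.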

[15] = read-out: E-selectin (Homo sapiens) (UniProt P16581); experiment: BSK_SAg_Eselectin: BioMAP Diversity Plus: SAg Assay for Eselectin Biomarker Activity (AID 2283091); conditions: primary human HUVEC with PBMC; actives raise or lower the signal
Procedure, shortened: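 Primary human endothelial cells and peripheral blood mononuclear cells were co-cultured and exposed to chemical for 24 hours. E-selectin levels were then quantified by ELISA, with bidirectional curve fitting normalised to DMSO controls.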

[16] = read-out: Monokine induced gamma interferon (MIG), CXCL9 (gene 4283); experiment: BSK_SAg_MIG: BioMAP Diversity Plus: SAg Assay for Monokine induced gamma interferon (MIG) Biomarker Activity (AID 2283092); conditions: primary human HUVEC with PBMC; actives raise or lower the signal
Procedure, shortened: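 Measures CXCL9 protein by ELISA in a human vascular primary-cell co-culture (umbilical vein endothelium with PBMC) 24 h after chemical addition. Activity is scored up or down from the DMSO control.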

[17] = BSK_SAg_PBMCCytotoxicity: PBMC Cytotoxicity Assessment in the BioMAP Diversity Plus: SAg Assay (AID 2283093); conditions: primary human HUVEC with PBMC;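 note: PBMC viability measured as Alamar Blue reduction fluorescence at 546/580 nm; fitted both ways against DMSO so a hit may be loss or gain of signal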;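 for AC50: PBMC superantigen activated with SEB plus TSST-1 one hour after compound addition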
Procedure, shortened: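 Alamar Blue reduction (6 h, ex/em 546/580 nm) read after 90 h culture of PBMC pre-dosed 1 h then stimulated with SEB plus TSST-1, 20 ng/mL each. Gain or loss of signal fitted relative to DMSO.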

[18] = read-out: Interleukin-8 (IL8), CXCL8 (gene 3576); experiment: BSK_SAg_IL8: BioMAP Diversity Plus: SAg Assay for Interleukin-8 (IL8) Biomarker Activity (AID 2283094); conditions: primary human HUVEC with PBMC; actives raise or lower the signal
Procedure, shortened: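 HUVEC/PBMC co-culture, 24 h post-dose; IL-8 by ELISA. Gain or loss of signal fitted bidirectionally vs DMSO baseline.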

[19] = read-out: Macrophage colony-stimulating factor (MCSF), CSF1 (gene 1435); experiment: BSK_LPS_MCSF: BioMAP Diversity Plus: LPS Assay for Macrophage colony-stimulating factor (MCSF) Biomarker Activity (AID 2283083); conditions: primary human HUVEC with PBMC; actives raise or lower the signal
Procedure, shortened: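 Compound is added to a human vascular primary co-culture of umbilical vein endothelium and blood mononuclear cells. After 24 h, M-CSF is quantified by ELISA. Signal changes are fitted in both directions against DMSO.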

Measured: AC50

Sequence of Tumor necrosis factor (Homo sapiens) (P01375 whole entry, looked up): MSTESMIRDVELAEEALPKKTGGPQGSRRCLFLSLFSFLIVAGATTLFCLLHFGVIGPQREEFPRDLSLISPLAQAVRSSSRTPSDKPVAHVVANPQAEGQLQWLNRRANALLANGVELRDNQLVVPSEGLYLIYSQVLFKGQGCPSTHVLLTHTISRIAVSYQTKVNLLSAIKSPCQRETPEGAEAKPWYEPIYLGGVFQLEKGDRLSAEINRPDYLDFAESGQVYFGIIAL
Sequence of E-selectin (Homo sapiens) (P16581 whole entry, looked up): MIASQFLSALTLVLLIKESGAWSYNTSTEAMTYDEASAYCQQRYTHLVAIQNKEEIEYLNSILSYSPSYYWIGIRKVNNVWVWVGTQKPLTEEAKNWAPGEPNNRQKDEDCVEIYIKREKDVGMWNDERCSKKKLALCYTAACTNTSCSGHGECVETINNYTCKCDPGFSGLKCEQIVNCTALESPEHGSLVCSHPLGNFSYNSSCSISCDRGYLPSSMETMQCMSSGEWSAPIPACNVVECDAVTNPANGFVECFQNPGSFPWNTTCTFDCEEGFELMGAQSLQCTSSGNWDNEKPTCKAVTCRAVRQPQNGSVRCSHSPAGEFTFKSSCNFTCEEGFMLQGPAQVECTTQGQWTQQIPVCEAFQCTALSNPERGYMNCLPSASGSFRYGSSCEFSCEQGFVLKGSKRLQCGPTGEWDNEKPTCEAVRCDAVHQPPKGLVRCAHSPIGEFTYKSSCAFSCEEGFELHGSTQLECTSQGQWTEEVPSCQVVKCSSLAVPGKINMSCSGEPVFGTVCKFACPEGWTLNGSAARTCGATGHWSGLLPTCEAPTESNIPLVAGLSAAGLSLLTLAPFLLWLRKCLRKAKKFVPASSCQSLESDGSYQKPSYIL

Cc1ccccc1OP(=O)(Oc1ccccc1C)Oc1ccccc1C
active: [1] 20 µM | [2] 9.38 µM | [3] 12.6 µM | [4] 12.3 µM | [5] 11 µM | [6] 12.7 µM | [8] 27.5 µM | [10] 11.4 µM | [11] 28.9 µM | [12] 12.5 µM | [13] 13.8 µM | [14] 14.8 µM | [15] 30.6 µM | [16] 33.6 µM | [17] 26.6 µM | [18] 12.4 µM
inactive: [7] | [9]

O=S(=O)(c1ccc(Cl)cc1)c1cc(Cl)c(Cl)cc1Cl
active: [11] 3.97 µM
inactive: [1] | [2] | [3] | [5] | [6] | [7] | [19] | [8] | [9] | [10] | [12] | [13] | [14] | [15] | [16] | [18]

CCOC(=O)CCN(SN(C)C(=O)Oc1cccc2c1OC(C)(C)C2)C(C)C
inactive: [1] | [2] | [3] | [5] | [6] | [7] | [8] | [9] | [18]
active: [10] 20 µM | [11] 30 µM | [12] 29.6 µM | [13] 29.3 µM | [14] 32 µM | [15] 27.7 µM | [16] 35.4 µM | [17] 26 µM

Cc1cc(C(C)(C)c2ccc(O)c(C)c2)ccc1O
active: [2] 14.3 µM | [4] 12.5 µM | [7] 4.51 µM | [11] 14.7 µM | [12] 15.4 µM | [13] 15.4 µM | [14] 15.9 µM | [15] 14.8 µM
inactive: [1] | [3] | [5] | [6] | [8] | [9] | [10] | [16] | [18]

Cc1ccccc1OP(=O)(Oc1ccccc1)Oc1ccccc1
active: [2] 15.7 µM | [4] 20 µM | [5] 28.1 µM | [6] 20 µM | [10] 20 µM | [11] 20 µM | [12] 28.3 µM | [13] 28.1 µM | [14] 20 µM | [15] 30.9 µM | [18] 9.82 µM
inactive: [1] | [3] | [7] | [8] | [9] | [16] | [17]

NC(=O)CCl
inactive: [1] | [2] | [3] | [5] | [6] | [7] | [8] | [9] | [11] | [12] | [13] | [14] | [15] | [16] | [17] | [18]

O=[N+]([O-])c1ccc(Nc2ccccc2)cc1
inactive: [1] | [2] | [3] | [5] | [6] | [7] | [19] | [8] | [10] | [11] | [12] | [13] | [14] | [15] | [16] | [18]
active: [9] 32.5 µM

CCN(CC)C(=O)C(Cl)=C(C)OP(=O)(OC)OC
inactive: [1] | [2] | [3] | [4] | [5] | [6] | [7] | [8] | [9] | [10] | [11] | [12] | [13] | [14] | [15] | [16] | [17] | [18]

CCCCN(CCCC)C(=S)[S-].CCCCN(CCCC)C(=S)[S-].[Ni+2]
inactive: [1] | [2] | [3] | [5] | [6] | [7] | [19] | [8] | [9] | [11] | [12] | [13] | [14] | [15] | [16] | [17] | [18]

O=C(O)C1(c2ccc3c(c2)OC[C@H](Cc2ccc(-c4ccccc4)cc2)[C@H]3O)CCCC1
inactive: [3] | [5] | [6] | [7] | [8] | [9] | [13] | [16] | [17]
active: [1] 28.6 µM | [2] 20 µM | [10] 20 µM | [11] 23.3 µM | [12] 20 µM | [14] 20 µM | [15] 14.1 µM | [18] 24.6 µM
